The results in this text go back to PubChem BioAssay (NCI).

This is part of a sample that, as a whole, favours compounds with a hit. Of some 83,000 tested, about 20% had one in any assay.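 The endpoint reported here, percent growth, reads 100 for growth as untreated, 0 for no net growth and -100 for all cells dead.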 A number with no mark means an inactive call. Active and inactive are the calls of the source. The calls were made as follows: active = growth percent below 10; inactive = the rest.

What all share (assay): NCI-60 one-dose screen, 48 h (100 = growth as untreated, 0 = no growth, -100 = all killed)
The test system of one assay is NCI-H23 lung. As to conditions: 10 µM unless noted.
A further assay relates to NCI-H460 lung. As to conditions: 10 µM unless noted.
The test system of a further assay is A549/ATCC NSCLC. As to conditions: 10 µM unless noted.
The test system of another assay is RXF 393 renal. Conditions: 10 µM unless noted.
The test system of the next assay is SF-295 CNS. Conditions: 10 µM unless noted.
A further assay has as its system UACC-257 melanoma. Conditions: 10 µM unless noted.
The subject of a further assay is U251 CNS. Conditions: 10 µM unless noted.
Another assay concerns LOX IMVI melanoma. As to conditions: 10 µM unless noted.
The next assay deals with SK-MEL-28 melanoma. Conditions: 10 µM unless noted.
For a further assay, the system named is UO-31 renal. As to conditions: 10 µM unless noted.
Another assay deals with TK-10 renal. As to conditions: 10 µM unless noted.
Another assay deals with A498 renal. Conditions: 10 µM unless noted.
For another assay, the system named is HL-60(TB) leukemia. Conditions: 10 µM unless noted.
The test system of another assay is SR leukemia. Conditions: 10 µM.
In another assay the test system is OVCAR-4 ovarian. Conditions: 10 µM unless noted.
For a further assay, the system named is BT-549 breast. As to conditions: 10 µM.
The next assay concerns HCC-2998 colon. As to conditions: 10 µM unless noted.
For the next assay, the system named is HOP-62 NSCLC. As to conditions: 10 µM unless noted.
The subject of another assay is K-562 leukemia. Conditions: 10 µM unless noted.
For another assay, the system named is SK-MEL-2 melanoma. As to conditions: 10 µM unless noted.

For `CCC(C)(C)O`, the growth in the assay with NCI-H23 lung was 111%; in the assay with NCI-H460 lung, 104%; with A549/ATCC NSCLC, 108%; in the assay on RXF 393 renal, 111%; in the assay on SF-295 CNS, 87.7%; with UACC-257 melanoma it was 119%. Moreover, the growth with U251 CNS was 108%; with LOX IMVI melanoma, 108%; with SK-MEL-28 melanoma it was 108%; with UO-31 renal, 93.8%; in the assay with TK-10 renal, 107%; in the assay with A498 renal, 83.1%. In addition, the growth in the assay on HL-60(TB) leukemia is 86.4%; in the assay on SR leukemia, 101%; with OVCAR-4 ovarian, 111%; with BT-549 breast it was 110%; in the assay with HCC-2998 colon it was 112%.
Regarding `CCOc1c(Cl)cc(CNC(C)C(O)c2ccccc2)cc1OC` (configuration not stated), the growth with NCI-H23 lung was 80.4%; in the assay with HOP-62 NSCLC it was 73.3%; in the assay with NCI-H460 lung it was 75.1%; in the assay with A549/ATCC NSCLC, 29.3%; with K-562 leukemia, 13.9%; with RXF 393 renal it was 67%. The growth is 48.4% in the assay on SF-295 CNS; 51.4% with UACC-257 melanoma; 34.3% with U251 CNS; 57.1% in the assay on LOX IMVI melanoma; 41.5% with SK-MEL-28 melanoma; 72.7% with SK-MEL-2 melanoma. For the same molecule, the growth in the assay on UO-31 renal was 92.6%; with TK-10 renal, 90.5%; in the assay with A498 renal, 32.9%; in the assay with HL-60(TB) leukemia, 20.5%; in the assay on SR leukemia, 10.8%; in the assay on BT-549 breast, 72.2%. Moreover, in the assay with HCC-2998 colon, the growth is 81.3%.
With `O=C(CCF)c1ccc(O)cc1`, the growth with NCI-H23 lung is 94%; in the assay with A549/ATCC NSCLC, 101%; in the assay with K-562 leukemia it was 98.9%; in the assay with RXF 393 renal, 109%; in the assay on SF-295 CNS, 100%; in the assay on UACC-257 melanoma it was 98.2%. For the same molecule, the growth with U251 CNS is 106%; in the assay with LOX IMVI melanoma, 95%; in the assay with SK-MEL-28 melanoma it was 113%; with SK-MEL-2 melanoma, 105%; in the assay with UO-31 renal, 87%; in the assay on TK-10 renal it was 106%. The growth with HL-60(TB) leukemia was 99.2%; with SR leukemia, 96%; with OVCAR-4 ovarian, 103%; in the assay on BT-549 breast it was 110%; in the assay with HCC-2998 colon, 108%.
Take `C/C1=C/C(=O)O[C@@H]2C[C@@H](CC[C@H](C)/C=C\C=C\CC1)O[C@@](OCCc1ccccc1)([C@@H]1CSC(=O)N1)C2`: the growth in the assay on NCI-H23 lung is 35.1%; in the assay with HOP-62 NSCLC, -15.8% (active); in the assay on NCI-H460 lung it was 21.6%; in the assay on A549/ATCC NSCLC, 15.4%; in the assay with K-562 leukemia, 36.3%; in the assay on RXF 393 renal, -77.1% (active). The growth with SF-295 CNS was 17.7%; with UACC-257 melanoma, -3.39% (active); in the assay on U251 CNS it was 16.4%; with LOX IMVI melanoma, 4.46% (active); in the assay on SK-MEL-2 melanoma, 67.7%; in the assay on UO-31 renal, -62.5% (active). The growth was -68.1% (active) in the assay with TK-10 renal; -29.1% (active) in the assay with A498 renal; 90.6% in the assay on HL-60(TB) leukemia; 41.3% with SR leukemia; -4.5% (active) in the assay with OVCAR-4 ovarian; -43% (active) with BT-549 breast. For the same molecule, the growth in the assay with HCC-2998 colon is 55.9%.
Take `COc1cc(CNCCc2ccc(Cl)cc2)cc(OC)c1O`: the growth in the assay with NCI-H23 lung was 67%; in the assay with HOP-62 NSCLC it was 83.3%; in the assay with NCI-H460 lung it was 83.3%; in the assay on A549/ATCC NSCLC it was 89.8%; in the assay on K-562 leukemia it was 21.7%; in the assay with RXF 393 renal, 66.3%. The growth is 90.2% in the assay with UACC-257 melanoma; 58.5% in the assay on U251 CNS; 70.7% in the assay with LOX IMVI melanoma; 69.9% with SK-MEL-28 melanoma; 27.8% in the assay on SK-MEL-2 melanoma; 61% in the assay on UO-31 renal. In addition, the growth with TK-10 renal was 79.6%; in the assay with A498 renal it was 66.3%; in the assay with HL-60(TB) leukemia, 54.4%; with SR leukemia, 14.5%; with OVCAR-4 ovarian, 69%; in the assay on BT-549 breast, 71.8%. For the same molecule, the growth in the assay on HCC-2998 colon was 83.2%.
For `NC(=O)C(Cl)Cl`, the growth in the assay with NCI-H23 lung is 108%; in the assay with HOP-62 NSCLC it was 102%; in the assay on NCI-H460 lung, 100%; with K-562 leukemia it was 100%; in the assay with SF-295 CNS it was 98.3%; in the assay on UACC-257 melanoma, 94.8%. Moreover, the growth is 112% with SK-MEL-28 melanoma; 94.6% in the assay on UO-31 renal; 98.7% with TK-10 renal; 106% in the assay with A498 renal; 80.8% in the assay with HL-60(TB) leukemia; 99.5% in the assay on SR leukemia. Besides, the figures for the growth in the assay with OVCAR-4 ovarian, with BT-549 breast and with HCC-2998 colon were 105%, 111% and 120%, respectively.
As to `CCN1CC2(CN(CC)C1=S)C(=O)NC(=O)NC2=O`, the growth in the assay with NCI-H23 lung is 98.9%; in the assay on HOP-62 NSCLC it was 90.1%; in the assay with NCI-H460 lung, 100%; with A549/ATCC NSCLC, 99.9%; in the assay with K-562 leukemia, 87.5%; with RXF 393 renal, 116%. The growth with SF-295 CNS was 95.1%; in the assay on UACC-257 melanoma, 94.7%; in the assay with U251 CNS, 97.7%; in the assay on LOX IMVI melanoma, 103%; with SK-MEL-28 melanoma, 105%; in the assay on SK-MEL-2 melanoma, 99%. In addition, the growth was 99.4% with UO-31 renal; 98.5% with TK-10 renal; 112% in the assay on A498 renal; 83.3% with HL-60(TB) leukemia; 114% in the assay with SR leukemia; 93.3% in the assay on OVCAR-4 ovarian. Moreover, the growth in the assay with BT-549 breast is 91.4%; in the assay with HCC-2998 colon, 99.7%.
On to `CC(=O)O[C@@H]1C2=C(C)C3(CC3)[C@@](C)(O)C(=O)C2=C[C@@]1(C)CO`, for which the growth was -33.2% (active) in the assay on NCI-H23 lung; -10.1% (active) with HOP-62 NSCLC; 2.34% (active) in the assay with NCI-H460 lung; 6.08% (active) with A549/ATCC NSCLC; 1.92% (active) in the assay with K-562 leukemia; -89.6% (active) in the assay on RXF 393 renal. Besides, the growth in the assay with SF-295 CNS is -3.92% (active); with UACC-257 melanoma, -34.7% (active); in the assay with U251 CNS, -2.05% (active); with LOX IMVI melanoma it was -25.2% (active); with SK-MEL-28 melanoma, -28.8% (active); in the assay on SK-MEL-2 melanoma, -42.2% (active). For the same molecule, the growth in the assay on UO-31 renal was -51% (active); in the assay on TK-10 renal, 4.18% (active); with HL-60(TB) leukemia it was -4.61% (active); in the assay with SR leukemia it was 4.56% (active); in the assay with BT-549 breast it was -32.6% (active); in the assay on HCC-2998 colon, -68.7% (active).
Take `CCCCNCCc1ccccn1`: the growth in the assay on HOP-62 NSCLC is 107%; in the assay with NCI-H460 lung it was 107%; in the assay on A549/ATCC NSCLC, 100%; in the assay on K-562 leukemia it was 90.4%; in the assay on RXF 393 renal it was 113%; in the assay on SF-295 CNS, 100%. In addition, the growth in the assay on UACC-257 melanoma is 94.5%; with LOX IMVI melanoma, 97.1%; in the assay on SK-MEL-28 melanoma it was 104%; in the assay with SK-MEL-2 melanoma, 87.3%; in the assay with UO-31 renal, 88.4%; in the assay on TK-10 renal, 96.8%. In addition, the growth in the assay on A498 renal is 95.5%; in the assay on HL-60(TB) leukemia, 99.1%; with SR leukemia it was 101%; with OVCAR-4 ovarian it was 106%; in the assay on BT-549 breast it was 98.2%; with HCC-2998 colon it was 114%.
